About 8,800 targets were measured; listed, in parts, are those with a hit and a random draw of the rest. About 0.5% of all pairs of compound and target were hits.
Legend:
Test in all cases: log2 fold change, soluble protein after heating vs DMSO (PISA); higher = thermal stabilisation; K562 lysate, 10 uM; active = over 0.2 and 3.5 SD of the protein, either way, in both replicates (recomputed)
vemurafenib = compound: CCCS(=O)(=O)Nc1ccc(F)c(C(=O)c2c[nH]c3ncc(-c4ccc(Cl)cc4)cc23)c1F [vemurafenib]
Summary of the method: (§1)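 Pellets of K562 cells were dounce-homogenised in PBS pH 7.4 with 1 mM MgCl2, and the crude extract was held at 1 mg/mL protein for a 30 min treatment with 10 μM compound. Aliquots were heated for 3 min over 48°C-58°C and pooled before NP-40 was added to 0.5% at 4°C. The supernatant from 21,000xg for 90 min was quantified by TMTpro 16plex LC-MS/MS with channel sums equalised. Values are reported from duplicates as log-two fold change in thermal stability relative to solvent controls.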

[1] = compound: CCCS(=O)(=O)Nc1ccc(F)c(C(=O)c2c[nH]c3ncc(Cl)cc23)c1F
Summary of the method: as §1

barasertib = compound: CCN(CCCOc1ccc2c(Nc3cc(CC(=O)Nc4cccc(F)c4)[nH]n3)ncnc2c1)CCOP(=O)(O)O [barasertib]
Summary of the method: as §1

[2] = compound: CC[C@@H]1C(=O)N(C)c2cnc(Nc3ccc(C(=O)NC4CCN(C)CC4)cc3OC)nc2N1C1CCCC1
Summary of the method: as §1

volasertib = compound: CC[C@@H]1C(=O)N(C)c2cnc(Nc3ccc(C(=O)N[C@H]4CC[C@H](N5CCN(CC6CC6)CC5)CC4)cc3OC)nc2N1C(C)C [volasertib]
Summary of the method: as §1

[3] = compound: CCn1c(C(=O)N(C2CC2)C2CC2)cc2c3c(ncn3C)c(Nc3cc(C)n(C)n3)nc21
Summary of the method: as §1

[4] = compound: CCn1cc(-c2ccnc3[nH]c(-c4cccc(CN(C)C)c4)cc23)c(-c2ccc(NC(=O)N(C)C)cc2)n1
Summary of the method: as §1

[5] = compound: CN1CCC(CNc2ccc3ncc(-c4cccc(OC(F)(F)F)c4)n3n2)CC1
Summary of the method: as §1

saracatinib = compound: CN1CCN(CCOc2cc(OC3CCOCC3)c3c(Nc4c(Cl)ccc5c4OCO5)ncnc3c2)CC1 [saracatinib]
Summary of the method: as §1

sotrastaurin = compound: CN1CCN(c2nc(C3=C(c4c[nH]c5ccccc45)C(=O)NC3=O)c3ccccc3n2)CC1 [sotrastaurin]
Summary of the method: as §1

Measured: log2 fold change

RAC2 (UniProt P15153)
inactive: vemurafenib 0.028 | [1] 0.034 | barasertib 0.054 | [2] 0.049 | volasertib -0.071 | [3] -0.001 | [4] -0.011 | [5] 0.008 | saracatinib 0.045 | sotrastaurin -0.058

SAMHD1 (UniProt Q9Y3Z3)
inactive: vemurafenib 0.034 | [1] 0.045 | barasertib 0.007 | [2] -0.032 | volasertib -0.037 | [3] 0.068 | [4] -0.096 | [5] 0.079 | saracatinib -0.052 | sotrastaurin 0.032

SDHC (UniProt Q99643)
Chain of UniProt Q99643 (Q99643 whole entry, looked up): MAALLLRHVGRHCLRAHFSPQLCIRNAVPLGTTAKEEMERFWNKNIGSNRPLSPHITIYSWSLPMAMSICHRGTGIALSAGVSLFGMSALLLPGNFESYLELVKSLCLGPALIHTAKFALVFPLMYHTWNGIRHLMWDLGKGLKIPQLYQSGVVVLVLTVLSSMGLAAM
active: [4] -0.307
inactive: vemurafenib -0.035 | [1] -0.022 | barasertib 0.031 | [2] -0.089 | volasertib 0.044 | [3] 0.04 | [5] 0.156 | saracatinib 0.063 | sotrastaurin 0.062

SAMD4A (UniProt Q9UPU9)
Chain of UniProt Q9UPU9 (Q9UPU9 whole entry, looked up): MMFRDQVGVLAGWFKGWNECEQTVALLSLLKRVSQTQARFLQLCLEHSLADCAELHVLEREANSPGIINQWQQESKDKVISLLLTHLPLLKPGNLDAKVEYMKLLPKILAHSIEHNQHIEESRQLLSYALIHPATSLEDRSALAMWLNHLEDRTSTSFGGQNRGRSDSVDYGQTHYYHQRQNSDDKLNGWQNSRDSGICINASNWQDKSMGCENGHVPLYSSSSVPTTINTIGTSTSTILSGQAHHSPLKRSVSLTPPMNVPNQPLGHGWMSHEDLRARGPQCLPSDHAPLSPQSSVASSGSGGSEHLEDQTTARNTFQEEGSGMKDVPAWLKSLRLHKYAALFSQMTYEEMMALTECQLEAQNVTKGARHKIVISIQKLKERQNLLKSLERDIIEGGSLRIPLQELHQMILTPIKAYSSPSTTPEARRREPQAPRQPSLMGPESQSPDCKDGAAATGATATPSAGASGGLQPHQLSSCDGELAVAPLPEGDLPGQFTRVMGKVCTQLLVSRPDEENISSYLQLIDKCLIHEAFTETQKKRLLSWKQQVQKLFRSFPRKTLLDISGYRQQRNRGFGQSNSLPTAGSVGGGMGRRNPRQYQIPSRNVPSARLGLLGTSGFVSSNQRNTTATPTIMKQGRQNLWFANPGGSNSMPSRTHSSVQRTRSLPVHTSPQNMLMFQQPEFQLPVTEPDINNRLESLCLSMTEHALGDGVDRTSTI
inactive: vemurafenib -0.032 | [1] -0.376 | barasertib 0.005 | [2] 0.05 | volasertib 0.014 | [3] -0.292 | [4] 1.12 | [5] 0.115 | saracatinib 0.07 | sotrastaurin 0.01

RTN4IP1 (UniProt Q8WWV3)
inactive: vemurafenib -0.02 | [1] 0.047 | barasertib -0.049 | [2] -0.018 | volasertib -0.014 | [3] -0.007 | [4] 0.058 | [5] -0.106 | saracatinib -0.048 | sotrastaurin 0.015

RALGAPB (UniProt Q86X10)
inactive: vemurafenib 0.044 | [1] 0.016 | barasertib 0.103 | [2] -0.008 | volasertib -0.023 | [3] -0.013 | [4] -0.09 | [5] 0.07 | saracatinib 0.017 | sotrastaurin 0.032

RANBP6 (UniProt O60518)
Chain of UniProt O60518 (O60518 whole entry, looked up): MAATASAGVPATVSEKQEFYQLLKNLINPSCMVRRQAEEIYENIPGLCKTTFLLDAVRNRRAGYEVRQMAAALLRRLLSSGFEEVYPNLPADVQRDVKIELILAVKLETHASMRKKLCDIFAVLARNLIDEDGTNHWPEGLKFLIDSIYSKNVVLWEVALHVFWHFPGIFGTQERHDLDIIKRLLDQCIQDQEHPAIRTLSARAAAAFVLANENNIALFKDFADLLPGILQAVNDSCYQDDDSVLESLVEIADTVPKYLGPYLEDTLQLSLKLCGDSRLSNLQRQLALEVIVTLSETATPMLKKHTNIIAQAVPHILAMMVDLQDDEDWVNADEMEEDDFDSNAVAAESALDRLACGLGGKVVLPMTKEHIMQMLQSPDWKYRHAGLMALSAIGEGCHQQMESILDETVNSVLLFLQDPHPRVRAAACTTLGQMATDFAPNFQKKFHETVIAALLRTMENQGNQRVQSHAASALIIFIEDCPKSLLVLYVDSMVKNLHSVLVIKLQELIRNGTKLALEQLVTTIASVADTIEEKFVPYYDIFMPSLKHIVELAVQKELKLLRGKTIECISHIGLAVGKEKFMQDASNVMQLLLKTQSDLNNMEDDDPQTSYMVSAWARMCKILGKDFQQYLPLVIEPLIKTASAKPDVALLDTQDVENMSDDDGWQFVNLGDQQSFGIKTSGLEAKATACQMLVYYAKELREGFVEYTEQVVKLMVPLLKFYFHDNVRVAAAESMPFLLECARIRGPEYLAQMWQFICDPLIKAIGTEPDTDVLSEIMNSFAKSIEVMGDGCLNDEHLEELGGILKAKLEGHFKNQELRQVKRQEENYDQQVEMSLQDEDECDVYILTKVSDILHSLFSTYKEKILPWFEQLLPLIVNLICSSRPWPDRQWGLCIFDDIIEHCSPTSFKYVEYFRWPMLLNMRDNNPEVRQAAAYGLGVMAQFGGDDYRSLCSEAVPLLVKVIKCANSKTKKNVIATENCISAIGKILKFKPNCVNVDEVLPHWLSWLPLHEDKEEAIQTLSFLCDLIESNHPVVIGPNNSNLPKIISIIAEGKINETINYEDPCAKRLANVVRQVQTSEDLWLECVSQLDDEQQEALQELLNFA
inactive: vemurafenib 0.008 | [1] 0.025 | barasertib 0.013 | [2] -0.016 | volasertib 0.013 | [3] 0.068 | [4] -0.045 | [5] 0.06 | saracatinib -0.038 | sotrastaurin 0.002

RTTN (UniProt Q86VV8)
inactive: vemurafenib 0.066 | [1] 0.011 | barasertib 0.043 | [2] -0.101 | volasertib -0.293 | [3] 0.099 | [4] -0.347 | [5] -0.316 | saracatinib 0.047

RRAGA (UniProt Q7L523)
Chain of UniProt Q7L523 (Q7L523 whole entry, looked up): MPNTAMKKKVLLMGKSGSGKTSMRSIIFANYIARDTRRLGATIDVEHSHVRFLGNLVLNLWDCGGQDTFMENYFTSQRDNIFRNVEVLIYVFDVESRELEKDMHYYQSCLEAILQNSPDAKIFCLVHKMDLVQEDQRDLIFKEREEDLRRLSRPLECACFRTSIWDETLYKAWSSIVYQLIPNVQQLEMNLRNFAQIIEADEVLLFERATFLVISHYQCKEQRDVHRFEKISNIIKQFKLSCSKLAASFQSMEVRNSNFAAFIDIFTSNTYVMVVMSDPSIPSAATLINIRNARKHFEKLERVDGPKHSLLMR
inactive: vemurafenib 0.111 | [1] 0.092 | barasertib -0.004 | [2] 0.014 | volasertib 0.042 | [3] 0.139 | [4] -0.011 | [5] 0.051 | saracatinib 0.081 | sotrastaurin -0.014

RARS (UniProt P54136)
Chain of UniProt P54136 (P54136 whole entry, looked up): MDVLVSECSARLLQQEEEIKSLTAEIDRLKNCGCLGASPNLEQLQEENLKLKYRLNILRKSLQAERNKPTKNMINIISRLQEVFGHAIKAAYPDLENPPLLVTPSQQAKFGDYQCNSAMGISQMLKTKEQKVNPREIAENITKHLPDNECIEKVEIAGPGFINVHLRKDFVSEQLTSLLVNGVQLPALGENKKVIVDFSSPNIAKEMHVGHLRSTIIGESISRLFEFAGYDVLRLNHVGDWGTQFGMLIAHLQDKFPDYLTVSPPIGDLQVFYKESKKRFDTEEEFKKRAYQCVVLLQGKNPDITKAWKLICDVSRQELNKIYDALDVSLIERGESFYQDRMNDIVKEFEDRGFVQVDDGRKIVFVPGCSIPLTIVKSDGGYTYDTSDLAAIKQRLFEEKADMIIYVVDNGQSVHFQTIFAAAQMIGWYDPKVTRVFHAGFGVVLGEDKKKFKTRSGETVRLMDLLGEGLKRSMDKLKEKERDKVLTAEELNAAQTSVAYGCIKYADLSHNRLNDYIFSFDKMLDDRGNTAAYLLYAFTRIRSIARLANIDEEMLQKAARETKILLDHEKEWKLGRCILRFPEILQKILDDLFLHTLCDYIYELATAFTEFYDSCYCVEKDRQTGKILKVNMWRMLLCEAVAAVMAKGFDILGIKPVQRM
inactive: vemurafenib -0.004 | [1] -0.003 | barasertib 0.046 | [2] -0.093 | volasertib -0.078 | [3] 0.067 | [4] 0.013 | [5] -0.039 | saracatinib 0.027 | sotrastaurin 0.045

RDH10 (UniProt Q8IZV5)
Chain of UniProt Q8IZV5 (Q8IZV5 whole entry, looked up): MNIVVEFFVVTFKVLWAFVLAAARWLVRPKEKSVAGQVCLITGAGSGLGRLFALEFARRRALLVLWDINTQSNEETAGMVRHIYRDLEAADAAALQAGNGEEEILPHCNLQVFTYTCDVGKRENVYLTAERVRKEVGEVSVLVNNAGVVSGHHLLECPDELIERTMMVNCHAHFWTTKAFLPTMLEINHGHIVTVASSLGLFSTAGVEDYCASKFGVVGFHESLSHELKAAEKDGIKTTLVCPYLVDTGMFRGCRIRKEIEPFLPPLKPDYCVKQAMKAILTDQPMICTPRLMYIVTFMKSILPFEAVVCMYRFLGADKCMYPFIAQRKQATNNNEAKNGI
inactive: vemurafenib 0.054 | [1] 0.032 | barasertib 0.027 | [2] -0.011 | volasertib 0.035 | [3] -0.072 | [4] -0.067 | [5] 0.062 | saracatinib -0.035 | sotrastaurin -0.006

RAP1GAP isoform 4 (UniProt P47736)
Chain of UniProt P47736 (P47736 whole entry, looked up): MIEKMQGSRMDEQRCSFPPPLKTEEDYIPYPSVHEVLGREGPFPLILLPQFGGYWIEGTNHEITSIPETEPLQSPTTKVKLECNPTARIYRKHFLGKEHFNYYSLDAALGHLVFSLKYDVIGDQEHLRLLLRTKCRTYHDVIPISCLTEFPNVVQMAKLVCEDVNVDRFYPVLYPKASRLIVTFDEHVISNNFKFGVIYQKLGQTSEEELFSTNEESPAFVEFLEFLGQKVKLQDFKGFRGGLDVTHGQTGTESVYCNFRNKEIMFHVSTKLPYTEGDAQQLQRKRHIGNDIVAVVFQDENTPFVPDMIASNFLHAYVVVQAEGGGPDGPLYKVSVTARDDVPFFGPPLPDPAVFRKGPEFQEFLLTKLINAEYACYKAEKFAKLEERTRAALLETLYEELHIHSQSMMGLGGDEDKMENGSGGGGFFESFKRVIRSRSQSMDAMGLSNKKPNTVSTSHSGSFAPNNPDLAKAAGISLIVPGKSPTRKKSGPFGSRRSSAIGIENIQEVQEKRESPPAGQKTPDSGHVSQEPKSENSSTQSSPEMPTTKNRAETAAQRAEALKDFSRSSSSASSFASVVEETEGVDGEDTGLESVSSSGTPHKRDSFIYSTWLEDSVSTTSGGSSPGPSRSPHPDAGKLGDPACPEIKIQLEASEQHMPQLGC
inactive: vemurafenib 0.009 | [1] 0.055 | barasertib 0.008 | [2] 0.044 | volasertib -0.075 | [3] 0.003 | [4] -0.038 | [5] 0.02 | saracatinib 0.06 | sotrastaurin 0.029

RAPGEF4 (UniProt Q8WZA2)
Chain of UniProt Q8WZA2 (Q8WZA2 whole entry, looked up): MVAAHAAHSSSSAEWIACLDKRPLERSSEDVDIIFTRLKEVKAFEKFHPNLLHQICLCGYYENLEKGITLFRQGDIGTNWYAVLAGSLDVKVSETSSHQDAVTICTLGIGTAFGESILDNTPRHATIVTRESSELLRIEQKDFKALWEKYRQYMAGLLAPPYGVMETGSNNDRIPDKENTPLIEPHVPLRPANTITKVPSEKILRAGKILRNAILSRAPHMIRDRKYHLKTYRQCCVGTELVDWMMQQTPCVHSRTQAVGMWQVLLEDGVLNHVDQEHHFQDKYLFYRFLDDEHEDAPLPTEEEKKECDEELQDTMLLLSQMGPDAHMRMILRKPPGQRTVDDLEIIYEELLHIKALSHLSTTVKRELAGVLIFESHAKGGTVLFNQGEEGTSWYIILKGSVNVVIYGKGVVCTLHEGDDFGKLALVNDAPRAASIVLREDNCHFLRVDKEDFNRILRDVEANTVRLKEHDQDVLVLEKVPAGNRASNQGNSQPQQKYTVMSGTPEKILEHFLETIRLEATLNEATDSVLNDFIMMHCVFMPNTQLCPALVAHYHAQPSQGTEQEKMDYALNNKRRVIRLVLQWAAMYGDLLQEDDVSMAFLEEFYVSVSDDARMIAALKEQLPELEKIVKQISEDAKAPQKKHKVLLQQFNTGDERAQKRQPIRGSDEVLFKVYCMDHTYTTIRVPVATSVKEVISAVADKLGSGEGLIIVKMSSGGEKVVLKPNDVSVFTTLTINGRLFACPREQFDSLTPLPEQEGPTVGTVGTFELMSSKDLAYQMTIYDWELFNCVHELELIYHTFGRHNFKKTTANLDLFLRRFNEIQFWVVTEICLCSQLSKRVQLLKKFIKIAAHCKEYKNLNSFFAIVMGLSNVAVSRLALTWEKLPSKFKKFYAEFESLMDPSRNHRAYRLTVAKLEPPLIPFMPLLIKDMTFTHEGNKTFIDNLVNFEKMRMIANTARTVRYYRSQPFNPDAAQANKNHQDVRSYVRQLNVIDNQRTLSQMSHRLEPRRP
active: [4] -0.887
inactive: vemurafenib 0.157 | [1] 0.077 | barasertib 0.022 | [2] 0.174 | volasertib 0.049 | [3] -0.259 | [5] 0.391 | saracatinib 0.037 | sotrastaurin 0.001

RPL31 (UniProt P62899)
inactive: vemurafenib 0.01 | [1] 0.004 | barasertib 0.004 | [2] 0.006 | volasertib -0.005 | [3] -0.013 | [4] -0.043 | [5] -0.005 | saracatinib 0.024 | sotrastaurin 0.014

RBM8A (UniProt Q9Y5S9)
inactive: vemurafenib -0.086 | [1] -0.045 | barasertib 0.027 | [2] -0.091 | volasertib -0.016 | [3] 0.047 | [4] 0.35 | [5] -0.198 | saracatinib -0.043 | sotrastaurin 0.047

Reference: the supplement of paper PMC10849652
